HT1080-NT tox = kills 2HG-producing HT-1080-NT fibrosarcoma cells | HT-1080-NT fibrosarcoma viability, CellTiter-Glo ATP luminescence, 48 h | Potency, µM (titrated, usually from 46.1 µM), for inactives: top-dose activity, negative = less viability, usual class: cytotoxic | actives 1.6% (n = 360,000) | AID 686970;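 further: NT is the 2HG producing partner of a matched IDH1 knockdown line; potency means the concentration at half of the fitted maximal effect; 0% = DMSO-treated cells and -100% = media-only wells without cells; nearly all actives have a fitted effect of over 55% in size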
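Viability of the 2HG-overproducing fibrosarcoma line after 48 hours of compound exposure at 37 degrees C was determined by luminescence with CellTiter-Glo, and concentration-effect curves were then fitted and categorized.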
HT1080 IDH1KD tx = toxicity to HT-1080 IDH1 knockdown cells (counter line); actives 2% (n = 360,000); HT-1080 IDH1 knockdown viability, ATP luminescence, 48 h; Potency, µM (series often up to 46.1 µM), for inactives: at the top dose activity, negative = toxicity, usual class: cytotoxic;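 further: potency means the concentration at half of the fitted maximal effect; 0% = DMSO wells and -100% = cell-free medium wells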
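In this qHTS, HT-1080 cells depleted of IDH1 are exposed for 48 h at 37 °C to compound titrations. Toxicity is scored from CellTiter-Glo luminescence, with DMSO as full viability and medium alone as none.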
IL-1B inflam inh = inhibitors of inflammasome signaling (IL-1 beta secretion). activity change, % at 57.5 µM. actives 4.7% (n = 360,000). THP-1 LPS/ATP IL-1B secretion, AlphaLISA, 16 h; hits give low values; in the data active means activity change below about -50%; inconclusive means mostly about -30% to -49%
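Secreted IL-1B measured by AlphaLISA bead assay after 16 h compound exposure of THP-1 cells; compounds (final up to 57.5 uM) added 1 h before LPS (250 ng/mL) and ATP (1.25 mM) stimulation; lower signal means less secretion.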
TDP1 cell CPT = DT40-hTDP1 cell growth loss with CPT; AID 686979; actives 12% (n = 420,000); chicken DT40 Tdp1-/-;hTDP1 cells + 20 nM CPT, ATP luminescence, 48 h; Potency, µM (titrated, usually from 46.2 µM), for the others: at the highest dose activity change, negative = growth inhibition, hits mostly inhibitors; further: potency means the concentration at half of the fitted maximal effect; nearly all actives have a fitted effect of over 55% in size
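Chicken DT40 Tdp1-/- cells complemented with human TDP1, 400 cells/well, exposed to compounds plus 20 nM camptothecin for at least 48 h at 37 C; viability read as ATP content by CellTiter-Glo luminescence.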
TDP1 cell noCPT = qHTS for Inhibitors of human tyrosyl-DNA phosphodiesterase 1 (TDP1): qHTS in cells in absence of CPT. DT40 Tdp1-/- hTDP1 cells, no CPT, ATP luminescence, 48 h. AID 686978, 2013. Potency, µM (highest dose often 46.2 µM), for inactives: top-dose activity change, negative = growth inhibition, most hits filed as inhibitors. actives 15% (n = 420,000); further: potency means the concentration at half of the fitted maximal effect; nearly all actives have a fitted effect of over 55% in size
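DT40 Tdp1-/-;hTDP1 cells, no CPT (DMSO vehicle only), 400 cells/well; compounds pin-transferred; ≥48 hr, 37 °C; CellTiter-Glo 30 min RT dark, luminescence read.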
Starred values were filed as active, the others as inactive; u = inconclusive; x = not tested or not shown; [ ] = dose if it differs, or a comment. A selection: hits, their analogues and other compounds. The true share with any hit is near 19%. Unless noted, the call rests on the fitted dose curve; in most records, active means well fitted curve in the direction sought with a large enough effect; inconclusive means small, poorly fitted or top-dose-only effect, or another doubt; inactive means no such curve, though single readings can be large; an effect the other way counts as inactive or inconclusive. Unless noted, on the % scale 0 is the no-effect control and ±100 the full control effect.

SMILES	HT1080-NT tox	HT1080 IDH1KD tx	IL-1B inflam inh	TDP1 cell CPT	TDP1 cell noCPT
CCOC(=O)C1=C(C(=O)OCC)c2ccc(OC)c(OC)c2C1	-3.1%	-3.4%	-2.6	2.1%	18.4µM*
O=[N+]([O-])c1ccc(O)c2cccnc12	9.5%	0.1%	8.5	-4.1%	-10.8%
COC(=O)c1ccc(NC(=S)NCCc2ccccc2)cc1	3.2%	u	83.3	u	u
O=c1[nH]c(Nc2nc3ccccc3o2)nc2c1CCCC2	2.24µM*	3.98µM*	-100.8*	2.91µM*	4.11µM*
O=C(CSc1nccn1-c1ccc(Cl)cc1)Nc1cccc2ccccc12	x	x	x	u	-13.6%
Cc1cc2ccccc2n1CCNC(=O)C(C)(C)C	-1.0%	6.7%	-11.7	1.0%	-3.3%
O=C(c1cc(C(=O)NCCc2ccccc2)c(=O)n(CCc2ccccc2)c1)c1cc(Cl)ccc1O	-15.2%	u	0.0	u	14.6µM*
COc1ccc(OC(F)(F)F)cc1CC1(C)C(=O)Nc2ccc(-c3ccsc3)cc21 (stereo unspecified)	u	u	-6.8	u	u
Cc1cc(NC(=O)C(C)SCC(=O)Nc2ccc(Br)cc2Br)no1 (stereo unspecified)	4.1%	4.2%	-5.3	u	13µM*
CC(CC(=O)Nc1ccc2c(c1)c(=O)n(C)n2Cc1cccc(C(F)(F)F)c1)C(F)(F)F (stereo unspecified)	12.9%	9.0%	3.4	-26.6%	u
C=CCn1c(SC(C)C#N)nc2ccccc2c1=O (stereo unspecified)	x	x	x	-0.2%	u
Oc1cccc(C(O)CNCc2ccc(OCc3ccc(Cl)cc3Cl)cc2)c1 (stereo unspecified)	23.1µM*	16.4µM*	-90.6*	u	14.6µM*
CCOC(=O)C1CCN(c2cc3c(cc2NC(=O)c2ccc(Cl)cc2)n(C)c(=O)n3C)CC1	x	x	x	8.2µM*	2.59µM*
COCC(=O)N(CCN(C)C)Cc1cc2cc3c(cc2nc1Cl)OCO3	-3.0%	0.6%	0.0	-0.5%	14.5%
CCN(C[C@H]1N[C@@](CC)(C(=O)OC)[C@H]2C(=O)N(C)C(=O)[C@@H]12)S(=O)(=O)c1ccc(C(F)(F)F)cc1	0.3%	2.2%	-1.0	-8.5%	u
CCc1ccccc1N(C(=O)c1ccco1)C(C(=O)NC1CCCC1)c1cccnc1 (stereo unspecified)	-6.3%	-4.8%	-16.4	-8.8%	-14.9%
CCSc1nc2c(c(=O)[nH]c(=O)n2C)n1CC(O)COc1ccccc1C (stereo unspecified)	-15.5%	-10.8%	41.9	14.6µM*	u
CC[C@H](C)[C@H]1O[C@]2(CC[C@@H]1C)C[C@@H]1C[C@@H](C/C=C(\C)[C@@H](O[C@H]3C[C@H](OC)[C@@H](O[C@H]4C[C@H](OC)[C@@H](O)[C@H](C)O4)[C@H](C)O3)[C@@H](C)/C=C/C=C3\CO[C@@H]4[C@H](O)C(C)=C[C@@H](C(=O)O1)[C@]34O)O2	x	x	x	10.6µM*	u
O=C(Oc1ccccc1)c1cccc2cccc(C(=O)Oc3ccccc3)c12	-15.2%	-1.5%	13.1	u	20.6µM*
CC(=O)c1c(O)cc(O)cc1O	1.0%	0.8%	7.2	7.1%	-24.6%
CCOC(=O)N1CCN(C(=O)C2CC(=O)N(c3ccc(C)cc3)C2)CC1 (stereo unspecified)	2.6%	-0.1%	-6.1	-29.3%	-14.5%
CCOC(=O)CCCCCC(=O)Nc1ccc2c(c1)C(=O)N([C@@H](C)CO)C[C@H](C)[C@H](CN(C)C(=O)NC(C)C)OCCCC[C@H](C)O2	-1.7%	4.3%	3.0	-3.5%	-14.2%
COc1ccccc1-c1cc(C(=O)Nc2cc(C)nn2-c2ccccc2)no1	u	3.16µM*	32.8	18.4µM*	25.9µM*
Cc1ccc(S(=O)(=O)N2CCC[C@H]2C(=O)NC2=NCCS2)cc1	1.1%	1.1%	10.5	-9.3%	-21.4%
CCOC(=O)N1CCN(C(=O)CCCn2nc(C)c3sc4ccccc4c3c2=O)CC1	19.3%	7.2%	u	u	25.9µM*
SMILES	HT1080-NT tox	HT1080 IDH1KD tx	IL-1B inflam inh	TDP1 cell CPT	TDP1 cell noCPT
Cn1cccc1C(=O)N1CCC2(CCCN(c3cccc(-c4ccccc4)c3)C2)CC1	x	x	x	u	13µM*
O=C1NC(=S)S/C1=C\c1cc2ccccc2nc1N1CCCCC1	-29.5%	-28.0%	63.2	20.6µM*	20.6µM*
Cc1cccc2sc(NC(=O)c3cc(S(=O)(=O)N(C)C)ccc3N3CCCC3)nc12	-0.9%	-12.0%	-124.1*	u	18.4µM*
COc1ccc(C(=O)Nc2ccccc2C(=O)NCc2cccnc2)cc1OC	-0.1%	0.7%	-3.0	3.1%	-8.7%
Cc1ccc2nc(-c3ccc(NC(=O)c4ccccc4S(C)(=O)=O)cc3)sc2c1	x	x	x	u	8.2µM*
CCn1cc(CN2CCCC(CNS(=O)(=O)c3cccc4cccnc34)C2)cn1 (stereo unspecified)	-2.8%	5.2%	4.0	-5.6%	-4.3%
C[C@@H]1C[C@H]2C3C[C@H](F)C4=CC(=O)C=CC4(C)[C@@]3(F)[C@@H](O)CC2(C)[C@@]1(O)C(=O)COC(=O)C(C)(C)C (stereo partly specified)	x	x	x	14.3%	u
C=C1C(=O)C=C2CN(C(=O)c3ccccc3)[C@@](Cc3ccc(F)cc3)(C(=O)OC)[C@@H]12	11.6µM*	5.8µM*	-103.3*	0.164µM*	0.0517µM*
Cc1ccc(NC(=O)CCn2nc(C)cc2C)cc1	16.8%	2.2%	12.7	0.4%	-4.2%
Cc1cc(C)nc(NS(=O)(=O)c2ccc(NC(=O)C3COc4ccccc4O3)cc2)n1 (stereo unspecified)	-7.5%	-4.2%	-12.7	-4.1%	15.3%
COc1ccc(Br)cc1S(=O)(=O)N1CCCC1	-4.6%	1.2%	-3.6	9.2µM*	8.2µM*
CC(CC(=O)Nc1ccc2c(c1)c(=O)n(C)n2Cc1ccc(Cl)cc1)C(F)(F)F (stereo unspecified)	-11.3%	-14.1%	-16.6	u	9.2µM*
NC(Cc1c[nH]c2ccccc12)C(=O)NCc1ccco1 (stereo unspecified)	7.2%	4.7%	4.0	-21.5%	-2.3%
CCOc1ccccc1CN1CCC(n2nccc2NC(=O)CCc2ccccc2)CC1	6.3%	29.3%	-15.0	u	u
Cc1ccc(Nc2c(-c3cccs3)nc3nc(C)cc(C)n23)cc1	x	x	x	23.1µM*	u
COc1ccccc1-c1cc(C(=O)Nc2cc(OC)c(OC)c(OC)c2)no1	x	x	x	0.517µM*	0.651µM*
Cc1noc(C)c1Cn1c(C)c(C(=O)NCc2ccc3c(c2)OCCO3)sc1=O	8.9%	5.0%	29.9	8.2µM*	16.4µM*
Cc1ccc(S(=O)(=O)Oc2ccccc2/C=N/N=C(N)N)cc1	-8.9%	u	-127.3*	u	18.4µM*
COc1ccc(C(C)NC(=O)c2ccc(Cl)cc2)cc1OC (stereo unspecified)	-8.8%	-7.1%	0.0	-4.1%	u
CCOc1cccc(-c2cc(C(=O)N3N=C(C)CC3(O)C(F)F)c3ccccc3n2)c1 (stereo unspecified)	-27.9%	-7.1%	-64.1*	15.9%	u
Cn1cccc1C(=O)N1CCC[C@@]2(CCN(c3ncccn3)C2)C1	x	x	x	4.8%	-3.5%
CCOc1ccc(S(=O)(=O)Nc2ccc(-c3ccc(N4CCCC4)nn3)cc2)cc1	x	x	x	1.6%	-12.7%
CC1CC(C)(C)NC(=S)N1CCCC(=O)Nc1ccc(F)cc1 (stereo unspecified)	14.9%	5.7%	-1.6	-25.9%	18.4µM*
CCOc1ccc(OCC)c(NC(=O)C2CCN(c3cnccn3)CC2)c1	-3.3%	0.5%	u	5.4%	7.0%
CCOc1cc(CNn2cnnc2SCC(=O)NC(C)(C)C)ccc1OCC(=O)NC(C)(C)C	3.6%	-5.5%	20.1	-5.6%	18.4µM*

Bioassay records from PubChem BioAssay.
